Structures can show the parent of a compound that is named as a salt.
How the values were obtained:
Conditions in all cases: incubation time: 27 h, anaerobic, 37 °C;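 for the amine columns active = adjusted P below 0.05 in both replicates with a change the same way and a mean fold change under 0.8 or over 1.25; inactive = the rest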
[1] = system: Clostridium sporogenes DSM 1664; experiment: growth (OD595) fold change vs plate DMSO controls (fold change (ratio)); higher = more growth
How it was run: (§1)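 The 96-well mGAM cultures had been kept anaerobic for 27 h at 37 °C before being shaken and read at 595 nm. Blank subtraction, compound background correction with 20 µM compound solutions in water, and a calibration factor of 5 turned the readings into OD. Growth is given as the fold change versus the median of plate DMSO controls. Fold changes above 1.5 were set to NA, and the values are means of 2 biological replicates.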

Escherichia coli IAI1 [2] = experiment: as above
How it was run: as §1

[3] = system: Klebsiella aerogenes DSM 30053; experiment: as above
How it was run: as §1

[4] = system: Ruminococcus gnavus DSM 108212; experiment: as above
How it was run: as §1

[5] = system: Klebsiella aerogenes DSM 30053; experiment: fold change of Histamine concentration vs plate DMSO controls (fold change (ratio)); higher = more amine produced, active = hit call of the paper (significant change in both replicates, either direction)
How it was run: (§2)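 Anaerobic mGAM cultures of four gut bacterial strains were grown at 37 °C for 27 h in 80 µL wells, starting at OD 0.1 before 1:1 dilution. Compounds were at 20 µM final (sweeteners 50 µM). Whole cultures were extracted with cold acetonitrile/methanol containing 0.1% formic acid and centrifuged. Amines were quantified by LC–triple-quadrupole MS (dynamic MRM) against external calibration curves and drift-corrected within batch. Each value is the fold change versus plate DMSO controls, averaged over 2 biological replicates.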

[6] = system: Clostridium sporogenes DSM 1664; experiment: fold change of Tryptamine concentration vs plate DMSO controls (fold change (ratio)); higher = more amine produced, active = hit call of the paper (significant change in both replicates, either direction)
How it was run: as §2

[7] = system: Ruminococcus gnavus DSM 108212; experiment: as above
How it was run: as §2

Escherichia coli IAI1 [8] = experiment: fold change of Putrescine concentration vs plate DMSO controls (fold change (ratio)); higher = more amine produced, active = hit call of the paper (significant change in both replicates, either direction)
How it was run: as §2

[9] = system: Klebsiella aerogenes DSM 30053; experiment: as above
How it was run: as §2

Escherichia coli IAI1 [10] = experiment: fold change of Cadaverine concentration vs plate DMSO controls (fold change (ratio)); higher = more amine produced, active = hit call of the paper (significant change in both replicates, either direction)
How it was run: as §2

[11] = system: Klebsiella aerogenes DSM 30053; experiment: as above
How it was run: as §2

[12] = system: Ruminococcus gnavus DSM 108212; experiment: fold change of 2-Phenylethylamine concentration vs plate DMSO controls (fold change (ratio)); higher = more amine produced, active = hit call of the paper (significant change in both replicates, either direction)
How it was run: as §2

## CC(=O)OCC(=O)[C@@]1(OC(C)=O)[C@@H](C)C[C@H]2[C@@H]3C[C@H](F)C4=CC(=O)C=C[C@]4(C)[C@@]3(F)[C@@H](O)C[C@@]21C [Diflorasone Diacetate] (20 µM)
[1]
  growth: 1.05
Escherichia coli IAI1 [2]
  growth: 0.996
[3]
  growth: 0.978
[4]
  growth: 0.993
[5]
  fold change of Histamine concentration: 1.03 (inactive)
[6]
  fold change of Tryptamine concentration: 1.03 (inactive)
[7]
  fold change of Tryptamine concentration: 1.01 (inactive)
Escherichia coli IAI1 [8]
  fold change of Putrescine concentration: 0.969 (inactive)
[9]
  fold change of Putrescine concentration: 1.01 (inactive)
Escherichia coli IAI1 [10]
  fold change of Cadaverine concentration: 1.02 (inactive)
[11]
  fold change of Cadaverine concentration: 0.989 (inactive)
[12]
  fold change of 2-Phenylethylamine concentration: 0.978 (inactive)

## NS(=O)(=O)c1cc2c(cc1Cl)NC(C(Cl)Cl)NS2(=O)=O (stereo unspecified) [Trichlormethiazide] (20 µM)
[1]
  growth: 1.14
Escherichia coli IAI1 [2]
  growth: 1.08
[3]
  growth: 1.01
[4]
  growth: 1.07
[5]
  fold change of Histamine concentration: 1.05 (inactive)
[6]
  fold change of Tryptamine concentration: 1.05 (inactive)
[7]
  fold change of Tryptamine concentration: 1.03 (inactive)
Escherichia coli IAI1 [8]
  fold change of Putrescine concentration: 1.11 (inactive)
[9]
  fold change of Putrescine concentration: 1.02 (inactive)
Escherichia coli IAI1 [10]
  fold change of Cadaverine concentration: 1.03 (inactive)
[11]
  fold change of Cadaverine concentration: 0.984 (inactive)
[12]
  fold change of 2-Phenylethylamine concentration: 1.01 (inactive)

## CCSc1ccc2c(c1)N(CCCN1CCN(C)CC1)c1ccccc1S2 [Thiethylperazine maleate] (20 µM)
[1]
  growth: 1.26
Escherichia coli IAI1 [2]
  growth: 1.05
[3]
  growth: 1.17
[4]
  growth: 0.847
[5]
  fold change of Histamine concentration: 1.01 (inactive)
[6]
  fold change of Tryptamine concentration: 0.971 (inactive)
[7]
  fold change of Tryptamine concentration: 0.851 (inactive)
Escherichia coli IAI1 [8]
  fold change of Putrescine concentration: 1.07 (inactive)
[9]
  fold change of Putrescine concentration: 1.07 (inactive)
Escherichia coli IAI1 [10]
  fold change of Cadaverine concentration: 1.06 (inactive)
[11]
  fold change of Cadaverine concentration: 1.05 (inactive)
[12]
  fold change of 2-Phenylethylamine concentration: 0.915 (inactive)

## CCCC(=O)N1CCCN(c2nc(N)c3cc(OC)c(OC)cc3n2)CC1 [Bunazosin hydrochloride] (20 µM)
[1]
  growth: 1.05
Escherichia coli IAI1 [2]
  growth: 1.05
[3]
  growth: 1
[4]
  growth: 1.06
[5]
  fold change of Histamine concentration: 1.04 (inactive)
[6]
  fold change of Tryptamine concentration: 1.02 (inactive)
[7]
  fold change of Tryptamine concentration: 1 (inactive)
Escherichia coli IAI1 [8]
  fold change of Putrescine concentration: 0.989 (inactive)
[9]
  fold change of Putrescine concentration: 0.996 (inactive)
Escherichia coli IAI1 [10]
  fold change of Cadaverine concentration: 0.996 (inactive)
[11]
  fold change of Cadaverine concentration: 0.984 (inactive)
[12]
  fold change of 2-Phenylethylamine concentration: 1.03 (inactive)

## CCCC(=O)OCOC(=O)C1=C(C)NC(C)=C(C(=O)OC)C1c1cccc(Cl)c1Cl (stereo unspecified) [Clevidipine] (20 µM)
[1]
  growth: 0.828
Escherichia coli IAI1 [2]
  growth: 1.03
[3]
  growth: 1.01
[4]
  growth: 1.22
[5]
  fold change of Histamine concentration: 1.01 (inactive)
[6]
  fold change of Tryptamine concentration: 0.829 (inactive)
[7]
  fold change of Tryptamine concentration: 0.902 (inactive)
Escherichia coli IAI1 [8]
  fold change of Putrescine concentration: 1.04 (inactive)
[9]
  fold change of Putrescine concentration: 1.01 (inactive)
Escherichia coli IAI1 [10]
  fold change of Cadaverine concentration: 0.985 (inactive)
[11]
  fold change of Cadaverine concentration: 0.998 (inactive)
[12]
  fold change of 2-Phenylethylamine concentration: 0.928 (inactive)

## CC(C)NCC(O)COc1ccc(CCOCC2CC2)cc1 (stereo unspecified) [Betaxolol hydrochloride] (20 µM)
[1]
  growth: 1.11
Escherichia coli IAI1 [2]
  growth: 0.969
[3]
  growth: 1.07
[4]
  growth: 0.967
[5]
  fold change of Histamine concentration: 0.935 (inactive)
[6]
  fold change of Tryptamine concentration: 0.955 (inactive)
[7]
  fold change of Tryptamine concentration: 1 (inactive)
Escherichia coli IAI1 [8]
  fold change of Putrescine concentration: 1.02 (inactive)
[9]
  fold change of Putrescine concentration: 0.994 (inactive)
Escherichia coli IAI1 [10]
  fold change of Cadaverine concentration: 0.99 (inactive)
[11]
  fold change of Cadaverine concentration: 1 (inactive)
[12]
  fold change of 2-Phenylethylamine concentration: 1.01 (inactive)

## C[C@@H](CN1CC(=O)NC(=O)C1)N1CC(=O)NC(=O)C1 [Dexrazoxane hydrochloride] (20 µM)
[1]
  growth: 1.26
Escherichia coli IAI1 [2]
  growth: 1.01
[3]
  growth: 1.05
[4]
  growth: 0.949
[5]
  fold change of Histamine concentration: 1.01 (inactive)
[6]
  fold change of Tryptamine concentration: 0.997 (inactive)
[7]
  fold change of Tryptamine concentration: 1.03 (inactive)
Escherichia coli IAI1 [8]
  fold change of Putrescine concentration: 0.979 (inactive)
[9]
  fold change of Putrescine concentration: 1.02 (inactive)
Escherichia coli IAI1 [10]
  fold change of Cadaverine concentration: 0.988 (inactive)
[11]
  fold change of Cadaverine concentration: 1.01 (inactive)
[12]
  fold change of 2-Phenylethylamine concentration: 1.02 (inactive)

## C[N+]1(CCCCC[N+]2(C)CCCC2)CCCC1 [Pentolinium bitartrate] (20 µM)
[1]
  growth: 0.933
Escherichia coli IAI1 [2]
  growth: 0.986
[3]
  growth: 1.01
[4]
  growth: 0.709
[5]
  fold change of Histamine concentration: 1.06 (inactive)
[6]
  fold change of Tryptamine concentration: 1.08 (inactive)
[7]
  fold change of Tryptamine concentration: 0.98 (inactive)
Escherichia coli IAI1 [8]
  fold change of Putrescine concentration: 1.03 (inactive)
[9]
  fold change of Putrescine concentration: 1.01 (inactive)
Escherichia coli IAI1 [10]
  fold change of Cadaverine concentration: 0.966 (inactive)
[11]
  fold change of Cadaverine concentration: 0.999 (inactive)
[12]
  fold change of 2-Phenylethylamine concentration: 0.943 (inactive)

## COc1ccc(C2C(=O)c3ccccc3C2=O)cc1 [Anisindione] (20 µM)
[1]
  growth: 0.917
Escherichia coli IAI1 [2]
  growth: 0.951
[3]
  growth: 0.965
[4]
  growth: 1.04
[5]
  fold change of Histamine concentration: 1.03 (inactive)
[6]
  fold change of Tryptamine concentration: 0.976 (inactive)
[7]
  fold change of Tryptamine concentration: 0.994 (inactive)
Escherichia coli IAI1 [8]
  fold change of Putrescine concentration: 0.953 (inactive)
[9]
  fold change of Putrescine concentration: 1 (inactive)
Escherichia coli IAI1 [10]
  fold change of Cadaverine concentration: 0.994 (inactive)
[11]
  fold change of Cadaverine concentration: 0.991 (inactive)
[12]
  fold change of 2-Phenylethylamine concentration: 0.951 (inactive)

## Cc1cc(NS(=O)(=O)c2ccc(N)cc2)no1 [Sulfamethoxazole] (20 µM)
[1]
  growth: 1.01
Escherichia coli IAI1 [2]
  growth: 1.11
[3]
  growth: 1.06
[4]
  growth: 0.913
[5]
  fold change of Histamine concentration: 1.12 (inactive)
[6]
  fold change of Tryptamine concentration: 0.999 (inactive)
[7]
  fold change of Tryptamine concentration: 1.01 (inactive)
Escherichia coli IAI1 [8]
  fold change of Putrescine concentration: 1.13 (inactive)
[9]
  fold change of Putrescine concentration: 1.03 (inactive)
Escherichia coli IAI1 [10]
  fold change of Cadaverine concentration: 0.911 (inactive)
[11]
  fold change of Cadaverine concentration: 1 (inactive)
[12]
  fold change of 2-Phenylethylamine concentration: 0.978 (inactive)

## COC(=O)[C@H](Cc1ccccc1)NC(=O)[C@H](CC(=O)O)NCCC(C)(C)C [Neotame] (50 µM)
[1]
  growth: 1.05
Escherichia coli IAI1 [2]
  growth: 1
[3]
  growth: 1.04
[4]
  growth: 1.07
[5]
  fold change of Histamine concentration: 0.99 (inactive)
[6]
  fold change of Tryptamine concentration: 1.05 (inactive)
[7]
  fold change of Tryptamine concentration: 1.01 (inactive)
Escherichia coli IAI1 [8]
  fold change of Putrescine concentration: 1.01 (inactive)
[9]
  fold change of Putrescine concentration: 1.01 (inactive)
Escherichia coli IAI1 [10]
  fold change of Cadaverine concentration: 0.933 (inactive)
[11]
  fold change of Cadaverine concentration: 1.02 (inactive)
[12]
  fold change of 2-Phenylethylamine concentration: 1.02 (inactive)

## CCN(CC)CCOC(=O)C(c1ccccc1)c1ccccc1 [Adiphenine hydrochloride] (20 µM)
[1]
  growth: 1.07
Escherichia coli IAI1 [2]
  growth: 1.03
[3]
  growth: 1.16
[4]
  growth: 1
[5]
  fold change of Histamine concentration: 0.877 (inactive)
[6]
  fold change of Tryptamine concentration: 1.05 (inactive)
[7]
  fold change of Tryptamine concentration: 0.977 (inactive)
Escherichia coli IAI1 [8]
  fold change of Putrescine concentration: 1 (inactive)
[9]
  fold change of Putrescine concentration: 0.932 (inactive)
Escherichia coli IAI1 [10]
  fold change of Cadaverine concentration: 1.01 (inactive)
[11]
  fold change of Cadaverine concentration: 1.03 (inactive)
[12]
  fold change of 2-Phenylethylamine concentration: 0.968 (inactive)

## CC1(C)S[C@@H]2[C@H](NC(=O)C(c3ccccc3)S(=O)(=O)O)C(=O)N2[C@H]1C(=O)O (stereo partly specified) [Sulbenicillin sodium salt] (20 µM)
[1]
  growth: 0
Escherichia coli IAI1 [2]
  growth: 0.378
[3]
  growth: 0.634
[4]
  growth: 0
[5]
  fold change of Histamine concentration: 1.18 (inactive)
[6]
  fold change of Tryptamine concentration: 0.0125 (active)
[7]
  fold change of Tryptamine concentration: 0.086 (active)
Escherichia coli IAI1 [8]
  fold change of Putrescine concentration: 1.84 (inactive)
[9]
  fold change of Putrescine concentration: 0.969 (inactive)
Escherichia coli IAI1 [10]
  fold change of Cadaverine concentration: 1.87 (active)
[11]
  fold change of Cadaverine concentration: 1.08 (inactive)
[12]
  fold change of 2-Phenylethylamine concentration: 0.0641 (active)

From the supplement of paper PMC12494721
